Source: the supplement of paper PMC10849652
Of roughly 7,900 targets only a part is listed; those with a hit were picked by preference. About 0.6% of all pairs of compound and target were hits.

Columns and labels:
Experiment in all cases: log2 fold change, soluble protein after heating vs DMSO (PISA); higher = thermal stabilisation; K562 cells, 10 uM, 30 min; active = over 0.2 and 3.5 SD of the protein, either way, in both replicates (recomputed)
erlotinib = compound: C#Cc1cccc(Nc2ncnc3cc(OCCOC)c(OCCOC)cc23)c1 [erlotinib]
Method in brief: (§1)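 K562 cells at 2×10^6 cells/mL were given 10 μM compound for 30 min. Aliquots then went through 3 min of heating across 48°C-58°C, were pooled, and were extracted in PBS with 0.5% NP-40 at 4°C, and the supernatant after 21,000xg for 90 min was quantified by TMTpro 16plex LC-MS/MS with channel sums equalised. Thermal stability relative to control samples, from duplicates, is given as log2 fold change.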

[1] = compound: C/C(=N\NC(=O)C1=CC(=CC=C1)S(=O)(=O)N2CCOCC2)/C3=C(C=CC(=C3)Cl)O
Method in brief: as §1

[2] = compound: C1=CC(=C(C=C1Cl)C2=NC3=NC=CN=C3C(=N2)NC4=CC=NC=C4)F
Method in brief: as §1

[3] = compound: C1=CC(=CC=C1C2=NC3=C(N2)C=C(C=C3)C(=O)N)OC4=CC=C(C=C4)Cl
Method in brief: as §1

[4] = compound: C1=CC2=C(C=CC(=C2)/C=C\3/C(=O)NC(=NCC4=CC=CS4)S3)N=C1
Method in brief: as §1

[5] = compound: C1=CC2=NC=CN=C2C=C1/C=C/3\C(=O)NC(=O)S3
Method in brief: as §1

[6] = compound: C1=CC=C(C=C1)C2=NC(=C(N2)C3=CC=NC=C3)C4=CC(=C(C=C4)Cl)O
Method in brief: as §1

[7] = compound: C1=CC=C2C(=C1)C3=NNC4=CC=CC(=C43)C2=O
Method in brief: as §1

[8] = compound: C1CCN(C1)C(=O)NC2=CC=CC(=C2)NC3=NC=C(C(=N3)NCCC4=CN=CN4)Br
Method in brief: as §1

[9] = compound: C1CN(CCC1(CC2=CC=C(C=C2)Cl)N)C3=NC=NC4=C3C=CN4
Method in brief: as §1

Measured: log2 fold change

PLCG1 isoform 2 (UniProt P19174)
Sequence of UniProt P19174 (P19174 whole entry, looked up): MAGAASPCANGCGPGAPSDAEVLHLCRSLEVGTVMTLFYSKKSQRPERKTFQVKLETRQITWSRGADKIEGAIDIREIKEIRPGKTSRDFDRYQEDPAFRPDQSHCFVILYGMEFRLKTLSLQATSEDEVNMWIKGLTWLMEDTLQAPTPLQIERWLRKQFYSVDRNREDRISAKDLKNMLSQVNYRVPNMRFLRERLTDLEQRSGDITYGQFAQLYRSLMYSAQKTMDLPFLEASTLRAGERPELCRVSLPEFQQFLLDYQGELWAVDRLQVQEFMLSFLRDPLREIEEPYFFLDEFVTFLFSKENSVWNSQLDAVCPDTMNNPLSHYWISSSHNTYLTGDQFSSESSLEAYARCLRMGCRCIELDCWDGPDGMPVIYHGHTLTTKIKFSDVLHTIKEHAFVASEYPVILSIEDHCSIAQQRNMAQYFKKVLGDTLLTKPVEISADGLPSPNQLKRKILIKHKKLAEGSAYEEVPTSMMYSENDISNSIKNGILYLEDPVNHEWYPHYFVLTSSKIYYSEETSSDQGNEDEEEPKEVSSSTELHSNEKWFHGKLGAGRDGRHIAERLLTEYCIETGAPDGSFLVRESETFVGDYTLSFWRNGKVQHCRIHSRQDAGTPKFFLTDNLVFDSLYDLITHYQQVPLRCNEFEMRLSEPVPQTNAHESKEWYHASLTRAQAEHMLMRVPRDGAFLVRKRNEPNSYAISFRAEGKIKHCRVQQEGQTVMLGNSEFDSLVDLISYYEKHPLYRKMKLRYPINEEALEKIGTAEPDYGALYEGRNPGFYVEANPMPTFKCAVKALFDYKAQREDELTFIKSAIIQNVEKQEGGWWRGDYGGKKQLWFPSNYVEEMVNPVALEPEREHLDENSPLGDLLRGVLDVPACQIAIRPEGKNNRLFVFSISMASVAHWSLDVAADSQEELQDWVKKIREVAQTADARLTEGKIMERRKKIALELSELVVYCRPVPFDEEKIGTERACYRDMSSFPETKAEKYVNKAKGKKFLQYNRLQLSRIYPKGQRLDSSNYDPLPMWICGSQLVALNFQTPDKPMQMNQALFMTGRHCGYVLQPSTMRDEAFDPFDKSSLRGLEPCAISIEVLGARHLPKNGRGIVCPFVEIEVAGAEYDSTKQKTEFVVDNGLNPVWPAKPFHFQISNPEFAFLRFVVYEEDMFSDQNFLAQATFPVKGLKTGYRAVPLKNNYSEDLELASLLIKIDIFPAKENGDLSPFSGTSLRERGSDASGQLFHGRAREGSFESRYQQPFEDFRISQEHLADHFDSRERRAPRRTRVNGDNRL
inactive: erlotinib 0.052 | [1] -0.054 | [2] -0.09 | [3] 0.067 | [4] 0.119 | [5] 0.029 | [6] 0.006 | [7] 0.017 | [8] 0.052 | [9] -0.06

POLA2 (UniProt Q14181)
inactive: erlotinib 0.042 | [1] 0.086 | [2] 0.021 | [3] -0.033 | [4] 0.048 | [5] 0.048 | [6] -0.044 | [7] -0.013 | [8] -0.063 | [9] -0.004

PIGH (UniProt Q14442)
inactive: erlotinib -0.036 | [1] 0.068 | [2] 0.049 | [3] 0.027 | [4] 0.042 | [5] -0.03 | [6] -0.065 | [7] -0.054 | [8] -0.005 | [9] 0.009

PRIM1 (UniProt P49642)
inactive: erlotinib 0.005 | [1] 0.011 | [2] -0.044 | [3] 0.049 | [4] -0.005 | [5] 0.027 | [6] -0.09 | [7] 0.061 | [8] -0.033 | [9] -0.074

PCGF2 (UniProt P35227)
inactive: erlotinib 0.11 | [1] 0.037 | [2] 0.001 | [3] -0.013 | [4] 0.177 | [5] -0.023 | [6] 0.053 | [7] -0.002 | [8] -0.057 | [9] -0.061

POLD3 (UniProt Q15054)
inactive: erlotinib 0.083 | [1] 0.131 | [2] 0.048 | [3] -0.031 | [4] 0.048 | [5] 0.038 | [6] 0.027 | [7] -0.07 | [8] -0.016 | [9] -0.099

PRKAA1 isoform 2 (UniProt Q13131)
inactive: erlotinib 0 | [1] 0.026 | [2] 0.084 | [3] 0.045 | [4] 0.018 | [5] 0.013 | [6] 0.012 | [7] -0.051 | [8] -0.034 | [9] 0.012

PPP2R5C isoform 4 (UniProt Q13362)
inactive: erlotinib 0.036 | [1] -0.022 | [2] 0.218 | [3] -0.025 | [4] -0.039 | [5] -0.004 | [6] -0.029 | [7] -0.015 | [8] 0 | [9] 0.019

PDSS2 (UniProt Q86YH6)
inactive: erlotinib 0.029 | [1] -0.011 | [2] -0.04 | [3] 0.012 | [4] 0.053 | [5] -0.025 | [6] 0.026 | [7] -0.006 | [8] 0.061 | [9] 0.073

PRKAG1 isoform 3 (UniProt P54619)
inactive: erlotinib 0.025 | [1] 0.038 | [2] -0.016 | [3] -0.012 | [4] 0.083 | [5] 0.032 | [6] 0.037 | [7] -0.015 | [8] -0.007 | [9] 0.045

PHAX (UniProt Q9H814)
Sequence of UniProt Q9H814 (Q9H814 whole entry, looked up): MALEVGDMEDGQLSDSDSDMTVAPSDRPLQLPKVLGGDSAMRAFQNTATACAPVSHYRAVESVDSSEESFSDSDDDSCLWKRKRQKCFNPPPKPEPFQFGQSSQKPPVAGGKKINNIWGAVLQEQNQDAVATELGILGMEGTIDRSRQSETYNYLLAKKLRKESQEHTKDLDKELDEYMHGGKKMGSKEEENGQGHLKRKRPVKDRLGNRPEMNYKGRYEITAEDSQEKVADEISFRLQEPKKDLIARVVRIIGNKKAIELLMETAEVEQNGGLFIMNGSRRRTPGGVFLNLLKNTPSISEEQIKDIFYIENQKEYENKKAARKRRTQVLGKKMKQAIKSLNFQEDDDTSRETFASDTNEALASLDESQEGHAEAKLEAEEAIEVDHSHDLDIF
inactive: erlotinib -0.004 | [1] 0.042 | [2] 0.045 | [3] 0.009 | [4] 0.023 | [5] 0.054 | [6] -0.047 | [7] -0.101 | [8] -0.013 | [9] 0.059

PSMC3 (UniProt P17980)
inactive: erlotinib -0.039 | [1] -0.107 | [2] -0.037 | [3] 0.008 | [4] -0.059 | [5] -0.025 | [6] -0.002 | [7] -0.001 | [8] 0.026 | [9] -0.004

POTEI (UniProt P0CG38)
inactive: erlotinib 0.023 | [1] 0.007 | [2] -0.009 | [3] 0.011 | [4] -0.037 | [5] -0.052 | [6] 0.045 | [7] 0.038 | [8] -0.003 | [9] 0.046

PSMD1 (UniProt Q99460)
Sequence of UniProt Q99460 (Q99460 whole entry, looked up): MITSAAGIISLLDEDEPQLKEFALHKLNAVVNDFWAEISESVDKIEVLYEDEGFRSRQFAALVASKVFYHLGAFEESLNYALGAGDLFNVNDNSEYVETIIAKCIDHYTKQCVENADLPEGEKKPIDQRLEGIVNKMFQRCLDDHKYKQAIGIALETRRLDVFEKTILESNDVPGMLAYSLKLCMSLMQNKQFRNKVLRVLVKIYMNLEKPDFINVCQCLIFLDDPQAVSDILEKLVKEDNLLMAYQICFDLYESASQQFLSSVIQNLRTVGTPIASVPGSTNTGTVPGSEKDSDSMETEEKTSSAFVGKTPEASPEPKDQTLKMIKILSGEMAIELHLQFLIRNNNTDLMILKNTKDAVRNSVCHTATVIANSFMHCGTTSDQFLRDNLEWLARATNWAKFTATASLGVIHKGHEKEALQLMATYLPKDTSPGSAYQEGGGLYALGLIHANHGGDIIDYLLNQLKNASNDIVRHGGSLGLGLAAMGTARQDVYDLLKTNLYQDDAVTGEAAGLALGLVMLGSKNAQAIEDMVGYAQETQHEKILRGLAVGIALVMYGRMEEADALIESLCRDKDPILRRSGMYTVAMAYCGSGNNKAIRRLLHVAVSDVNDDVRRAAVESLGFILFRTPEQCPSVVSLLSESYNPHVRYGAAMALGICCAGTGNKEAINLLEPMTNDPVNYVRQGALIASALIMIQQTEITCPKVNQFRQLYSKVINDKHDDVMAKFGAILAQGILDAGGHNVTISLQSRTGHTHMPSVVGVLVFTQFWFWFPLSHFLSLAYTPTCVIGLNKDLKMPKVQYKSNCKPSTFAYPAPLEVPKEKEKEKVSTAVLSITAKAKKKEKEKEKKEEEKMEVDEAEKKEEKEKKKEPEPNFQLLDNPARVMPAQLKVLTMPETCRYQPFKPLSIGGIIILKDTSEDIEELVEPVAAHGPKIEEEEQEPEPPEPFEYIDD
inactive: erlotinib -0.08 | [1] -0.074 | [2] 0.028 | [3] 0.021 | [4] -0.061 | [5] -0.018 | [6] 0.062 | [7] 0.034 | [8] 0.001 | [9] -0.025

PDCD4 (UniProt Q53EL6)
inactive: erlotinib 0.107 | [1] -0.041 | [2] 0.14 | [3] -0.051 | [4] 0.16 | [5] 0.145 | [6] 0.072 | [7] 0.108 | [8] 0.024 | [9] 0.027

PLBD1 (UniProt Q6P4A8)
Sequence of UniProt Q6P4A8 (Q6P4A8 whole entry, looked up): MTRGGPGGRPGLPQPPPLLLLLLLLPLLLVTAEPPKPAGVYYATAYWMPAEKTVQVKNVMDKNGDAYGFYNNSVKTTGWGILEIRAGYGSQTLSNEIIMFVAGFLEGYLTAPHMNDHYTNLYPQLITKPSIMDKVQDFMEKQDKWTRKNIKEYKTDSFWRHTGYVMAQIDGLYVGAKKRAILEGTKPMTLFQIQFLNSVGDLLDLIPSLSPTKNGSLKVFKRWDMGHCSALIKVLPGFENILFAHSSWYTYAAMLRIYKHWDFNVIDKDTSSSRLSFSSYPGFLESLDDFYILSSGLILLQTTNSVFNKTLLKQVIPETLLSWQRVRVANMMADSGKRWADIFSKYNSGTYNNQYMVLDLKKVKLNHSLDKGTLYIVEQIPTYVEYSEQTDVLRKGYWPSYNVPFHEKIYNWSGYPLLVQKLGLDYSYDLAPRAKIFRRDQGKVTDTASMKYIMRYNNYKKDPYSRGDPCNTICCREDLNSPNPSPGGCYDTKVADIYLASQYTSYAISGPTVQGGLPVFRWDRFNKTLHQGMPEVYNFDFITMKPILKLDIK
inactive: erlotinib 0.05 | [1] -0.008 | [2] 0.024 | [3] 0.037 | [4] 0.09 | [5] 0.024 | [6] 0.036 | [7] -0.01 | [8] 0.037 | [9] 0.009

PLK1 (UniProt P53350)
inactive: erlotinib -0.027 | [1] 0.035 | [2] 0.006 | [3] 0.079 | [4] -0.041 | [5] -0.017 | [6] -0.018 | [7] 0.058 | [8] -0.003 | [9] -0.039

PNPLA8 (UniProt Q9NP80)
inactive: erlotinib 0.101 | [1] 0.031 | [2] 0.014 | [3] -0.029 | [4] 0.008 | [5] 0 | [6] 0.089 | [7] 0.022 | [8] 0.018 | [9] 0.037

PARP1 (UniProt P09874)
inactive: erlotinib 0.076 | [1] 0.135 | [2] 0.042 | [3] -0.005 | [4] 0.098 | [5] -0.042 | [6] 0.137 | [7] 0.35 | [8] -0.078 | [9] -0.042

PTRH2 (UniProt Q9Y3E5)
inactive: erlotinib 0.015 | [1] 0.048 | [2] 0.125 | [3] -0.002 | [4] 0.049 | [5] -0.004 | [6] 0.169 | [7] -0.022 | [8] -0.038 | [9] 0.007

PTDSS1 (UniProt P48651)
inactive: erlotinib -0.076 | [1] -0.12 | [2] -0.099 | [3] 0.045 | [4] -0.031 | [5] -0.114 | [6] 0.03 | [7] 0.041 | [8] 0.016 | [9] -0.058

PPOX (UniProt P50336)
Sequence of UniProt P50336 (P50336 whole entry, looked up): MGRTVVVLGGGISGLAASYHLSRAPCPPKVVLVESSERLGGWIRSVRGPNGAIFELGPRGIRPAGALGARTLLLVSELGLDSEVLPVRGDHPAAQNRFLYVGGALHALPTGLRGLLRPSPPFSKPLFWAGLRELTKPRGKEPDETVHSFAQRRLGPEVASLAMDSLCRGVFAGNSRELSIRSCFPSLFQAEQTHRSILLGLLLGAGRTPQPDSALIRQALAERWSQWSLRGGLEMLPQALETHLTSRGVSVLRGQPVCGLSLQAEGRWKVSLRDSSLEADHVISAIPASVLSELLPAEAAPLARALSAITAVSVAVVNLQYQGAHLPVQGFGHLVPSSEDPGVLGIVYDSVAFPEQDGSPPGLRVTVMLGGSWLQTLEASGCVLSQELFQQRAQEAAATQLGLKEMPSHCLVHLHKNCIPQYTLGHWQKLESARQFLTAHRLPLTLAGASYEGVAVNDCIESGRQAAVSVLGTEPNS
inactive: erlotinib 0.112 | [1] 0.415 | [2] 0.156 | [3] 0.416 | [4] 0.039 | [5] -0.004 | [6] 0.095 | [7] 0.013 | [8] 0.051 | [9] -0.011

POP1 (UniProt Q99575)
inactive: erlotinib -0.01 | [1] 0.028 | [2] -0.015 | [3] 0.029 | [4] -0.011 | [5] 0.022 | [6] 0.017 | [7] -0.016 | [8] 0 | [9] -0.01

PKN1 isoform 2 (UniProt Q16512)
Sequence of UniProt Q16512 (Q16512 whole entry, looked up): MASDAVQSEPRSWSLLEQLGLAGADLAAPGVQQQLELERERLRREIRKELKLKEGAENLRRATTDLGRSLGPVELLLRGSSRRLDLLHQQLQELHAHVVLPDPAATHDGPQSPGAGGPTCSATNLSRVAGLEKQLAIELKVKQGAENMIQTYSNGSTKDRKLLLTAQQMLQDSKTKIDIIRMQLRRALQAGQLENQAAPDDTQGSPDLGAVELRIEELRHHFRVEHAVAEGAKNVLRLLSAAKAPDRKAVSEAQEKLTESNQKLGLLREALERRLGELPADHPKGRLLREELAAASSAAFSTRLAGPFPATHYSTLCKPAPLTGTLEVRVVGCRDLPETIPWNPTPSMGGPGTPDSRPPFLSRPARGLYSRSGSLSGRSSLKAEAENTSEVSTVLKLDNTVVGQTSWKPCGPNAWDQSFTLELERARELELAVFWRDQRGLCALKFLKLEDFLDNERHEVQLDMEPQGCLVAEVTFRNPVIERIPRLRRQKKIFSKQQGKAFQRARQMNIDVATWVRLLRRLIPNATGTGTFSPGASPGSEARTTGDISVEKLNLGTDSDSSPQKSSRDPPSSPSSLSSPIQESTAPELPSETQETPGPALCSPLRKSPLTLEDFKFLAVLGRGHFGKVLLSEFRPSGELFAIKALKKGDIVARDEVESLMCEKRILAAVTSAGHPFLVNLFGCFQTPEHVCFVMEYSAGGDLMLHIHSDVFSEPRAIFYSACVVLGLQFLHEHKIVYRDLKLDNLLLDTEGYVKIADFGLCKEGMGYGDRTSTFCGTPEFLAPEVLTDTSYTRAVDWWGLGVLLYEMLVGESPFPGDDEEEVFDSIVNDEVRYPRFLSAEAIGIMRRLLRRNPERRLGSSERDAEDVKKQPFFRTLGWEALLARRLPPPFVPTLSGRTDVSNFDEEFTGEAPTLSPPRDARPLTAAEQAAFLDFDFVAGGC
inactive: erlotinib 0.018 | [1] 0.088 | [2] 0.064 | [3] 0.055 | [4] 0.059 | [5] 0 | [6] 0.011 | [7] 0 | [8] -0.061
active: [9] -0.326

PSMD11 (UniProt O00231)
Sequence of UniProt O00231 (O00231 whole entry, looked up): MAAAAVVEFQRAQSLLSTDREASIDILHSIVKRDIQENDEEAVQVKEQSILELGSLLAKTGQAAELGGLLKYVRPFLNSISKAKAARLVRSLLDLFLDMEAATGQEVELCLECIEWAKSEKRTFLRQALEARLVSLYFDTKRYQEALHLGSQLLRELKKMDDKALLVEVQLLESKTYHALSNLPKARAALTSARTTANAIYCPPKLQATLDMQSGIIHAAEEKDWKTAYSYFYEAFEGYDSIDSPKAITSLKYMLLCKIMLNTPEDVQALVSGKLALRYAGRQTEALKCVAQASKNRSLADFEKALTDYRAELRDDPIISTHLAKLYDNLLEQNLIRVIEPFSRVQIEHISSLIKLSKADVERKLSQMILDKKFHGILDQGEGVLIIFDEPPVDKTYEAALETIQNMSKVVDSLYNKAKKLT
inactive: erlotinib -0.097 | [1] -0.023 | [2] -0.039 | [3] 0.007 | [4] -0.035 | [5] -0.035 | [6] 0.058 | [7] 0.047 | [8] -0.033 | [9] -0.026

PCLAF (UniProt Q15004)
inactive: erlotinib 0.073 | [1] -0.017 | [2] -0.066 | [3] 0.016 | [4] -0.039 | [5] 0.033 | [6] -0.105 | [7] -0.13 | [8] -0.036 | [9] 0.032

PHLDB1 isoform 2 (UniProt Q86UU1)
inactive: erlotinib -0.02 | [1] 0.03 | [2] 0.099 | [3] 0.027 | [4] 0.165 | [5] -0.093 | [6] 0.008 | [7] -0.125 | [8] -0.048 | [9] 0.025
